Experimental data as given in PubChem BioAssay (NCI).
The panel holds about 83,000 compounds, 20% with a hit somewhere; the sample as a whole holds those more often.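 Interpretation: 100, growth as untreated; towards 0, rising growth inhibition; 0, no net growth; 0 to -100, cell death. Compounds scoring below 10 were considered active.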 Values without a mark were called inactive. The source made the active and inactive calls.

Columns and labels:
Assay in all cases: NCI-60 one-dose screen, 48 h (100 = growth as untreated, 0 = no growth, -100 = all killed)
Conditions in all cases: 10 µM unless noted
SR leukemia = test system: SR leukemia
RPMI-8226 leukemia = test system: RPMI-8226 leukemia
OVCAR-8 ovarian = test system: OVCAR-8 ovarian
OVCAR-5 ovarian = test system: OVCAR-5 ovarian
OVCAR-4 ovarian = test system: OVCAR-4 ovarian
SK-OV-3 ovarian = test system: SK-OV-3 ovarian
IGROV1 ovarian = test system: IGROV1 ovarian
OVCAR-3 ovarian = test system: OVCAR-3 ovarian
HS 578T breast = test system: HS 578T breast
NCI/ADR-RES ovarian = test system: NCI/ADR-RES ovarian

SMILES	growth (SR leukemia)	growth (RPMI-8226 leukemia)	growth (OVCAR-8 ovarian)	growth (OVCAR-5 ovarian)	growth (OVCAR-4 ovarian)	growth (SK-OV-3 ovarian)	growth (IGROV1 ovarian)	growth (OVCAR-3 ovarian)	growth (HS 578T breast)	growth (NCI/ADR-RES ovarian)
C/C(=N\NC(=O)CSc1nc2ccccc2c(=O)n1CCc1ccc(S(N)(=O)=O)cc1)c1ccccn1	22.8%	30.9%	22.8%	39.8%	19.5%	20.8%	45.5%	12.5%	73.7%	74.4%
COc1cc2cc(CN3CCN(c4nccc(-c5ccc6ccccc6c5)n4)CC3)c(=O)[nH]c2cc1OC	-23.1% (active)	61.2%	28.9%	102%	53.4%	99.6%	92%	39%	95.4%	85.9%
CCCCC[n+]1ccc(SCC(=O)N(C)c2ccc(Oc3ccccc3)cc2)c2ccccc21	84.5%	66.2%	98.4%	105%	92.6%	101%	117%	90.9%	109%	104%
CCc1ccc(CNc2ccc(N3CCOCC3)c(C(=O)O)c2)cc1	104%	109%	102%	99.9%	110%	103%	102%	104%	125%	98.6%
O=C1Nc2cc(-c3ccc(NC(=O)C4CC4)cc3)ccc2/C1=C/c1ccc[nH]1	44.8%	93.6%	110%	98%	73.4%	105%	99.2%	110%	110%	106%
CNCCn1c(=O)c2cc(OC)c(OC)cc2c2ccc3cc4c(cc3c21)OCO4	-22.4% (active)	-27.6% (active)	10.2%	4.57% (active)	-10.9% (active)	-0.269% (active)	0.994% (active)	-6.33% (active)	4.39% (active)	4.99% (active)
COc1ccc(/C=C(\C#N)n2nc3cccc(F)c3n2)cc1	82.4%	102%	100%	108%	101%	108%	96.8%	109%	104%	104%
CNCCOc1nc2c3cnccc3cc(-c3cc(OC)c(OC)c(OC)c3)c2c2ccncc12	-18.2% (active)	-32% (active)	-37.3% (active)	-9.07% (active)	-2.03% (active)	-33.9% (active)	-16.3% (active)	1.62% (active)	-25.7% (active)	-27.9% (active)
CCCCCN1C=C/C(=C\C(=O)N(C)c2ccc(OC(F)(F)F)cc2)c2ccccc21	100%	94.7%	95.3%	100%	87.6%	90.6%	93.2%	105%	90.5%	105%
COc1ccc2c(c1)oc1c(C)c3c(c(C)c12)C(=O)N(N)C3=O	26.2%	59.5%	26.9%	40.4%	-20.8% (active)	61.2%	26.8%	24.9%	19.1%	28.6%
CCOC(=O)c1cc(C(=O)c2ccc(Br)cc2)n2ccc(/C=C/c3cc[n+](CC(=O)c4ccc(OC)cc4)cc3)cc12	-2.64% (active)	45.7%	59.9%	102%	86.7%	114%	86%	102%	129%	87.5%
C=C(C)[C@@H]1CC[C@]2(C(=O)N3CCN(C)CC3)CC[C@]3(C)[C@H](CC[C@@H]4[C@@]5(C)CC[C@H](OCCC#N)C(C)(C)[C@@H]5CC[C@]43C)[C@@H]12	3.86% (active)	29.7%	6.81% (active)	129%	48.8%	109%	98.2%	103%	104%	45.8%
O=C(Nc1cccc(C(=O)N2CCc3ccc(Cl)cc32)c1)c1ccco1	20.4%	34.6%	51.5%	70.7%	70.5%	82.6%	31.1%	18.2%	28.9%	24.2%
